We go through 51 compounds from PubChem BioAssay (Tox21).

The nature of assay [1]: cAMP Responsive Elements (CRE) small molecule antagonists, cell-based qHTS assay: qHTS cell viability counter screen (AID 2060913). Note: nearly all actives have a fitted effect of over 40% in size. In a few lines: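 Cytotoxicity counter screen multiplexed with the CRE-bla antagonist read: HEK293T cells in DMEM with dialyzed FBS and 25 mM HEPES were treated 3 hrs under 0.25 uM final NKH477, then viability measured by CellTiter-Glo luminescence.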
(In general: Quantitative high-throughput screening tests each substance at several concentrations.)

Assay [2] can be described thus: cAMP Responsive Elements (CRE) small molecule agonists, cell-based qHTS assay: qHTS cell viability counter screen (AID 2060914). Note: nearly all actives have a fitted effect of over 50% in size. A digest of the protocol: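 Cells are seeded and incubated 18 h, treated with compounds in DMSO for 3 h, read for the bla reporter, then given CellTiter-Glo; luminescence is measured after 30 min at room temperature.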

Where “and” joins values, the source holds several entries; their conditions need not be identical. Equal entries are not always repeated. Inconclusive results are not listed. Values without a mark were called inactive. Calls of active or inactive are those of the source. Calls come from the whole dose curve; as a rule, active = well fitted cell-killing curve with a large enough effect in the repeat runs; inconclusive = weak or mixed curves, or effect the other way; inactive = flat fitted curve, though single readings scatter.
% is set by controls: 0 for no effect and ±100 for the full control effect; potency is the fitted concentration of half-maximal effect.

For the compound `C[N+](C)(C)CCCCCC[N+](C)(C)C`, the Potency entry in assay [1] and in assay [2] was “inactive” each time.
As for `CCCCCCCC/C=C/C(=O)O`, the Potency result in assay [1] and in assay [2] was “inactive” throughout.
On to `O=C(O)c1cccc(C[C@@H]2COc3ccc(OCc4nc5cc(F)ccc5s4)cc3[C@@H]2O)c1`, for which the Potency entry in assay [1] and in assay [2] was “inactive” each time.
For the compound `O=C1NC2CCCCN2C12CCN(CCCN1c3ccccc3CCc3ccc(Cl)cc31)CC2` (configuration not stated), the Potency entry in assay [1] and in assay [2] was “inactive” each time.
With `COc1cc(C(C)C)ccc1C`, the viability change, negative = cytotoxic in assay [1] is 0.655% [at 18.9 µM]. In addition, the activity change, negative = cytotoxicity in assay [2] was -11.5% [at 18.9 µM].
Regarding `CC(=O)OCC(C)C`, the Potency entry in assay [1] and in assay [2] was “inactive” in each case.
For the compound `O=Cc1ccccc1C=O`, the Potency result in assay [1] and in assay [2] was “inactive” each time.
Turning to `CC(C(O)c1ccc(O)cc1)N1CCC(Cc2ccccc2)CC1` (configuration not stated), the Potency entry in assay [1] and in assay [2] was “inactive” each time.
Take `OCc1cccnc1`: the Potency entry in assay [1] and in assay [2] was “inactive” throughout.
As to `CN(C)c1nc(N(C)C)nc(N(C)C)n1`, the Potency entry in assay [1] and in assay [2] was “inactive” in each case.
For the compound `Nc1ccc(F)cc1F`, the Potency entry in assay [1] and in assay [2] was “inactive” throughout.
`OC1CCC(C2CCCCC2)CC1` (configuration not stated): the Potency entry in assay [1] and in assay [2] was “inactive” throughout.
Consider `Cc1cccc(C)n1`, for which the Potency result in assay [1] and in assay [2] was “inactive” throughout.
In the case of `CCOC(=O)/C=C/c1ccccc1`, the Potency entry in assay [1] and in assay [2] was “inactive” each time.
On to `CC(C)CCOC(=O)c1ccc(N(C)C)cc1`, for which the Potency entry in assay [1] and in assay [2] was “inactive” throughout.
For the compound `CCCCCCCC/C=C/CCCOC(C)=O`, the Potency entry in assay [1] and in assay [2] was “inactive” each time.
`CCc1ccc(Br)cc1`: the Potency entry in assay [1] and in assay [2] was “inactive” each time.
Consider `CN(C)c1ccc(C(=C2C=CC(=[N+](C)C)C=C2)c2ccc(N(C)C)cc2)cc1`, for which the Potency is 30.5 µM (active) and 61.1 µM (active) and 29.8 µM (active) in assay [1]; 48.3 µM (active) and 61.1 µM (active) and 29.8 µM (active) in assay [2].
Consider `c1ccc2sc(SN(C3CCCCC3)C3CCCCC3)nc2c1`, for which the Potency result in assay [1] and in assay [2] was “inactive” throughout.
In the case of `COc1ncnc(NS(=O)(=O)c2ccc(N)cc2)c1OC`, the Potency result in assay [1] and in assay [2] was “inactive” throughout.
Consider `CCC1(CO)COCOC1`, for which the Potency entry in assay [1] and in assay [2] was “inactive” each time.
Turning to `CCC(C)S` (configuration not stated), the viability change, negative = cytotoxic in assay [1] is 3.82% [at 3.27 µM]. Further, the activity change, negative = cytotoxicity in assay [2] was 5.15% [at 3.27 µM].
Regarding `C=C1CCC2CC1C2(C)C` (configuration not stated), the Potency entry in assay [1] and in assay [2] was “inactive” in each case.
As for `COC(=O)[C@@H](N)Cc1ccc(O)c(O)c1`, the Potency result in assay [1] and in assay [2] was “inactive” throughout.
As to `Cc1cccc(C)c1NC(=O)CN1CCN(CCCC(c2ccc(F)cc2)c2ccc(F)cc2)CC1`, the Potency result in assay [1] and in assay [2] was “inactive” each time.
With `CCCOc1ccc(S(=O)(=O)N2CCN(CC)CC2)cc1-c1nc2c(CC)n(Cc3ccccn3)nc2c(=O)[nH]1`, the Potency entry in assay [1] and in assay [2] was “inactive” throughout.
Regarding `O=C(NOCC1CC1)c1ccc(F)c(F)c1Nc1ccc(I)cc1Cl`, the Potency entry in assay [1] and in assay [2] was “inactive” throughout.
On to `Cc1cn([C@H]2C[C@H](N=[N+]=[N-])[C@@H](CO)O2)c(=O)[nH]c1=O`, for which the Potency result in assay [1] and in assay [2] was “inactive” throughout.
For the compound `CC(=O)[C@]1(O)Cc2c(O)c3c(c(O)c2[C@@H](O[C@H]2C[C@H](N)[C@H](O)[C@H](C)O2)C1)C(=O)c1ccccc1C3=O`, the Potency result in assay [1] and in assay [2] was “inactive” in each case.
`Nc1nc(F)nc2c1ncn2[C@@H]1O[C@H](CO)[C@@H](O)[C@@H]1O`: the Potency entry in assay [1] and in assay [2] was “inactive” each time.
For the compound `Clc1ccc2nsnc2c1NC1=NCCN1`, the Potency result in assay [1] and in assay [2] was “inactive” each time.
Regarding `Nc1cccc2c(=O)[nH][nH]c(=O)c12`, the Potency result in assay [1] and in assay [2] was “inactive” each time.
As for `CCCOCCOCCOCCO`, the Potency result in assay [1] and in assay [2] was “inactive” each time.
For `BrCCCCCBr`, the Potency entry in assay [1] and in assay [2] was “inactive” in each case.
Consider `O=S1(=O)CC(Cl)(Cl)C(Cl)(Cl)C1`, for which the Potency in assay [1] was 15.4 µM (active); in assay [2], 34.4 µM (active).
Turning to `C=C(C)C(=O)OCC(C)C`, the Potency entry in assay [1] and in assay [2] was “inactive” in each case.
Consider `Cc1cc(O)c(Cl)c(C)c1Cl`, for which the Potency result in assay [1] and in assay [2] was “inactive” in each case.
On to `Nc1ccc(N=Nc2ccccc2)c(N)c1`, for which the Potency entry in assay [1] and in assay [2] was “inactive” throughout.
On to `CCCCCCCC/C=C\CCCCCCCC(=O)OC[C@@H](O)[C@H]1OC[C@H](O)[C@H]1O`, for which the Potency result in assay [1] and in assay [2] was “inactive” in each case.
Consider `C=CCCCCCCCCC=O`, for which the Potency entry in assay [1] and in assay [2] was “inactive” throughout.
With `COc1cc2nc(Cl)nc(N)c2cc1OC`, the Potency entry in assay [1] and in assay [2] was “inactive” each time.
With `CCCCOC(=O)C(C)Oc1ccc(Oc2ccc(C(F)(F)F)cn2)cc1` (configuration not stated), the Potency entry in assay [1] and in assay [2] was “inactive” in each case.
For `C#CC(C)(CC)OC(=O)c1ccccc1C(=O)O` (configuration not stated), the Potency entry in assay [1] and in assay [2] was “inactive” throughout.
In the case of `CC1=CC(C)(C)Nc2ccccc21`, the Potency entry in assay [1] and in assay [2] was “inactive” each time.
For the compound `ClC1=C(Cl)C(Cl)(Cl)C(Cl)=C1Cl`, the Potency entry in assay [1] and in assay [2] was “inactive” throughout.
With `O=S(O)CO`, the Potency entry in assay [1] and in assay [2] was “inactive” in each case.
As for `CC(C)OB(OC(C)C)OC(C)C`, the Potency entry in assay [1] and in assay [2] was “inactive” throughout.
Take `C=C1CC/C=C(\C)CC[C@@H]2[C@@H]1CC2(C)C`: the Potency result in assay [1] and in assay [2] was “inactive” throughout.
`COc1ccc(C(Cl)=C(c2ccc(OC)cc2)c2ccc(OC)cc2)cc1`: the Potency entry in assay [1] and in assay [2] was “inactive” in each case.
For `CCCC(=O)C(C)=O`, the Potency result in assay [1] and in assay [2] was “inactive” throughout.
`CCCCC(CC)COC(=O)CCCCCCCC(=O)OCC(CC)CCCC` (configuration not stated): the Potency entry in assay [1] and in assay [2] was “inactive” in each case.
